As a reminder, the viability is a read-out of living cells in per cent, often relative to untreated cells.

Data on 22 molecules can be found in PubChem BioAssay (NCATS).

For test [1], the target named is Cellular tumor antigen p53 (Homo sapiens) (UniProt P04637). Nature of the test: Primary qHTS for small molecule compounds that upregulate eGFP-tagged delta133p53alpha (in N-terminal) cells. (AID 2060322). Further: nearly all actives have a fitted effect of over 75% in size. Further: potency means the concentration at half of the fitted maximal effect.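 On activation: cells pre-induced with doxycycline then dosed without doxycycline; series mostly up to about 56 µM; 0% = DMSO vehicle and 100% = reference activator.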 The note with it: NCI-H358 eGFP-delta133p53alpha fluorescence, 24 h; activation: stronger effect = higher value. A digest of the protocol: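 NCI-H358 cells pre-induced 24 h with 10 ng/ml doxycycline for eGFP-delta133p53alpha, plated dox-free and exposed 24 h at 37C to titrated compounds. Fixed, Hoechst-stained; gated GFP peak intensity by laser scanning cytometry, normalized to DMSO (0%) and 57.5 uM 5-azacytidine (100%).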
(Quantitative high-throughput screening tests each substance at several concentrations.)

Test [2] has as its target Aldehyde dehydrogenase, mitochondrial (Homo sapiens) (UniProt P05091). Nature of the test: qHTS for Inhibitors of the Aldehyde Dehydrogenase Family (ALDH2) Primary screen (AID 2061308).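 Further: plate controls were vehicle for no effect and reference inhibitor for full effect; nearly all actives have a fitted effect of over 55% in size.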
A short description of test [3]: BET inhibitor-based combinations targeting novel dependencies in MECOM-rearranged (r) AML: SET-2 cell line (AID 2202231). Further: nearly all actives have a fitted effect of over 35% in size. Further: potency means the concentration at half of the fitted maximal effect.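 On viability: plate controls were DMSO treated cells for no effect and wells without cells for full effect.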 To be noted: SET-2 AML cells viability, CellTiter-Glo luminescence, 48 h; viability: stronger effect = lower value, concentration not given here. Summed up: (§1)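 Cells were plated at 500 per well and exposed to an 11-point dose series of each drug for 48 hr. Viability was measured by CellTiter-Glo luminescence, normalized to DMSO and empty-well controls, and summarized as AUC and per-cell-line Z-AUC.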

A short description of test [4]: BET inhibitor-based combinations targeting novel dependencies in MECOM-rearranged (r) AML: MV-4-11 cell line (AID 2202233). Further: potency means the concentration at half of the fitted maximal effect; nearly all actives have a fitted effect of over 45% in size. Summed up: (§2)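 Activity is given as area under the curve and as Z-AUC, mean-centred within each cell line. It comes from 11-point dose curves normalized to DMSO and empty wells. CellTiter-Glo luminescence was read after 48 hr drug exposure of 500 cells/well.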

The nature of test [5]: BET inhibitor-based combinations targeting novel dependencies in MECOM-rearranged (r) AML: HNT-34 cell line (AID 2202234). Further: nearly all actives have a fitted effect of over 35% in size. Further: potency means the concentration at half of the fitted maximal effect. A digest of the protocol: as §2
Test [6] can be described thus: BET inhibitor-based combinations targeting novel dependencies in MECOM-rearranged (r) AML: AML-194 cell line (AID 2202237; further: nearly all actives have a fitted effect of over 40% in size; further: potency means the concentration at half of the fitted maximal effect). Summed up:
as §1

The target in test [7] is Retinaldehyde dehydrogenase 3 (Homo sapiens) (UniProt P47895). Description: qHTS for Inhibitors of the Aldehyde Dehydrogenase Family (ALDH1A3) Confirmatory screens (AID 2061311). Further: nearly all actives have a fitted effect of over 60% in size. Further: potency means the concentration at half of the fitted maximal effect.
The target is the same in test [8]. Description: qHTS for Inhibitors of the Aldehyde Dehydrogenase Family (ALDH1A3) Validation screen (AID 2061312). Further: potency means the concentration at half of the fitted maximal effect; nearly all actives have a fitted effect of over 45% in size.
The target is the same in test [9]. Description: qHTS for Inhibitors of the Aldehyde Dehydrogenase Family (ALDH1A3) Primary screen (AID 2061315). Further: potency means the concentration at half of the fitted maximal effect.
Test [10] addresses Aldehyde dehydrogenase 1A1 (Homo sapiens) (UniProt P00352). Description: qHTS for Inhibitors of the Aldehyde Dehydrogenase Family (ALDH1A1) Confirmatory screens (AID 2061316). Further: nearly all actives have a fitted effect of over 65% in size. Further: potency means the concentration at half of the fitted maximal effect.
A short description of test [11]: BET inhibitor-based combinations targeting novel dependencies in MECOM-rearranged (r) AML: OCI-AML3 cell line (AID 2202232). Further: nearly all actives have a fitted effect of over 35% in size. Further: potency means the concentration at half of the fitted maximal effect. To be noted: Potency: OCI-AML3 viability. A digest of the protocol:
as §1

The nature of test [12]: BET inhibitor-based combinations targeting novel dependencies in MECOM-rearranged (r) AML: UCSD-AML1 cell line (AID 2202235). Further: nearly all actives have a fitted effect of over 40% in size. Further: potency means the concentration at half of the fitted maximal effect. A digest of the protocol:
as §2

The nature of test [13]: BET inhibitor-based combinations targeting novel dependencies in MECOM-rearranged (r) AML: AML-191 cell line (AID 2202236; further: nearly all actives have a fitted effect of over 35% in size; further: potency means the concentration at half of the fitted maximal effect). A digest of the protocol: as §1
Test [14] deals with Retinal dehydrogenase 2 (Homo sapiens) (UniProt O94788). Description: qHTS for Inhibitors of the Aldehyde Dehydrogenase Family (ALDH1A2) Confirmation screens (AID 2061314). Further: potency means the concentration at half of the fitted maximal effect; nearly all actives have a fitted effect of over 65% in size.

Where “and” joins values, the source holds several entries; their conditions need not be identical. Identical values can stand only once. Results filed as inconclusive are left out. Values without a mark were called inactive. Calls of active or inactive are those of the source. The call rests on the fitted dose curve; in most records, active means well fitted curve in the direction sought with a large enough effect; inconclusive means small, poorly fitted or top-dose-only effect, or another doubt; inactive means no such curve, though single readings can be large; an effect the other way counts as inactive or inconclusive.

Chain of Cellular tumor antigen p53 (Homo sapiens) (P04637 whole entry, looked up): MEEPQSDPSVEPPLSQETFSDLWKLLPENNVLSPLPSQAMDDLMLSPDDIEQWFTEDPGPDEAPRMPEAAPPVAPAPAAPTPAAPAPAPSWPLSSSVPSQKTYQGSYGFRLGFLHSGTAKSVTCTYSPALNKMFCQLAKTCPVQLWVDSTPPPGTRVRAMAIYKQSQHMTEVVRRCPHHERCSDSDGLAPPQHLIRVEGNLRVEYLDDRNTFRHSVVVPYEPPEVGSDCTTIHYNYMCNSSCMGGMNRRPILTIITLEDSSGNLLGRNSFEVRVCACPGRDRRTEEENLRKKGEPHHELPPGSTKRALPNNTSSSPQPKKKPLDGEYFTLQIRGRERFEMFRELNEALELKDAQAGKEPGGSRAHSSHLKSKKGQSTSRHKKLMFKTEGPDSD

On to `c1nc2nc(Nc3ccc(N4CCOCC4)cc3)nc(NC3CCCCC3)c2[nH]1`, for which the activation in [1] was -34%. For the same molecule, the Potency entry in [2] was “inactive”. The Potency was 4.17 µM (active) in test [3], 0.372 µM (active) in test [4], 1.48 µM (active) in [5] and 2.63 µM (active) in test [6].

Regarding `C=CC(=O)N1CC(N2CCN(C(=O)CNc3cc(C4CC4)c(Cl)cc3O)CC2)C1`, the activation in [1] is 10%. Also, the Potency in test [7] is 4 µM (active); in [8] it was 10 µM (active); in test [9], 2.51 µM (active); in [10], 22.5 µM (active).

For `CC1=C(C(=O)OC2CCCCC2)C(c2ccc([N+](=O)[O-])cc2)C2=C(CC(C)(C)CC2=O)N1` (centres undefined), in [1], the activation was 7.16%. For the same molecule, the Potency is 2.25 µM (active) in [7], 5.62 µM (active) in test [8], 7.08 µM (active) in test [9] and 10.1 µM (active) in test [10].

As for `Cc1csc(N(C(=O)CSc2ccc(-c3ccccc3)nn2)C2CC2)n1`, the activation in test [1] was 10.5%. The Potency in test [8] was 2.82 µM (active).

In the case of `Cc1cc2c(N3CCCC3)nc(N3CCCC3)nc2n1C`, in [1], the activation is -16.7%. The figures for the Potency in [7] and in test [10] were 14.2 µM (active) and 11.3 µM (active), respectively. The Potency result in [9] is “inactive”.

For `NC(=O)c1noc([C@H](CCCC2CCCCC2)CC(=O)NO)n1`, the activation in [1] was -7.14%. The Potency result in test [2] is “inactive”. The Potency in test [3] is 5.9 µM (active); in [11] it was 14.8 µM (active); in test [5], 2.95 µM (active); in [12], 5.25 µM (active); in [13], 3.72 µM (active); in test [6], 6.61 µM (active).

`COc1cc(O)c2c(c1)/C=C/C[C@H](O)[C@H](O)C(=O)/C=C\C[C@H](C)OC2=O`: the figures for the Potency in [1], in test [7] and in test [14] were 10.7 µM (active), 5.04 µM (active) and 5.04 µM (active), respectively.

Turning to `FC(F)c1nc2ccccc2n1-c1nc(N2CCOCC2)nc(N2CCOCC2)n1`, the activation in [1] was 43.2% and 24.1%. For the same molecule, the Potency entry in [2] was “inactive”. The Potency in [3] is 3.72 µM (active); in test [11], 0.235 µM (active).

For the molecule `Cc1cc(O)cc(Oc2cc(C)c(C(=O)O)c(O)c2)c1`, the activation in test [1] is -7.63%. Besides, the figures for the Potency in test [7] and in test [10] were 22.5 µM (active) and 17.9 µM (active), respectively.

As for `CN1CCc2c(n(Cc3ccc(C(=O)NO)cc3)c3ccccc23)C1`, the activation in test [1] was 23.6%. The Potency result in [2] and in [12] was “inactive” throughout. Also, the Potency in test [4] was 20.9 µM (active).

Consider `COc1cc(N2CCN(C)CC2)ccc1Nc1nccc(-c2cn(C)c3cnccc23)n1`, for which the Potency is 26.9 µM (active) in [1]; 20.9 µM (active) in test [3]; 14.8 µM (active) in test [11]; 0.372 µM (active) in [4]; 13.2 µM (active) in [5]; 6.61 µM (active) in [12]. In addition, the results for the Potency in [13] and in test [6] were 13.2 µM (active) and 14.8 µM (active), respectively. Besides, the Potency result in [2] was “inactive”.

Take `CCOc1cc(N2CCC(O)CC2)ccc1Nc1ncc2c(n1)N(C1CCCC1)CCC(=O)N2C`: in test [1], the activation is 4.33%. Moreover, the Potency in test [7] is 20.1 µM (active). Also, in test [10], the Potency entry was “inactive”.

With `C=C1CCC2C(C)(COC(C)=O)CCCC2(C)C1CCC(C)CC(=O)O` (centres undefined), in test [1], the activation was -12.2%. In addition, the Potency entry in test [7] and in test [9] was “inactive” each time.

With `COc1c(Cl)cc2c([nH]c3cnccc32)c1NC(=O)c1cccnc1C`, in [1], the activation was 16.3%. Moreover, the Potency entry in test [2] and in [9] was “inactive” in each case. The values for the Potency in test [13] and in test [6] were 20.9 µM (active) and 23.5 µM (active), respectively.

Turning to `CC1(C)C=CN2C(=O)C3=CCCN3C(=O)[C@@H]2C[C@@]12Nc1ccccc1C2=O`, the activation in test [1] is -19.8%. Besides, the Potency in [7] was 7.83 µM (active).

Take `C=CC(=O)Nc1cccc(Oc2nc(Nc3ccc(N4CCN(C)CC4)cc3OC)ncc2Cl)c1`: the Potency in test [1] is 19.3 µM (active) and 30.1 µM (active); in test [3], 20.9 µM (active); in test [11], 10.5 µM (active); in test [4] it was 4.68 µM (active); in test [5], 9.34 µM (active); in test [13], 14.8 µM (active). Also, the Potency in test [6] was 16.6 µM (active). Also, the Potency result in test [2] was “inactive”.

Take `C=CC(=O)Nc1cccc(Nc2nc(Nc3ccc(NC4CN(CCF)C4)cc3OC)ncc2C(F)(F)F)c1`: the Potency is 7.57 µM (active) in test [1]; 18.6 µM (active) in test [3]; 16.6 µM (active) in [11]; 2.63 µM (active) in test [4]; 3.32 µM (active) in test [5]; 9.34 µM (active) in test [12]. Besides, the Potency in test [13] and in test [6] was 13.2 µM (active) each time. Further, the Potency entry in [2] was “inactive”.

For the molecule `COc1ccc(Cn2ccc3ccc(C(=O)NO)cc32)cc1`, in test [1], the activation was 20.3% and -6.7%. Also, the Potency entry in test [2] was “inactive”. In addition, the Potency was 20.9 µM (active) in test [4] and 18.6 µM (active) in test [6].

Turning to `NC1(c2ccc(-c3nc4ccn5c(=O)[nH]nc5c4cc3-c3ccccc3)cc2)CCC1`, in test [1], the activation is 26.3% and 14.1% and 3.82%. Also, in test [2], the Potency result is “inactive”. Further, the Potency in [3] was 20.9 µM (active); in test [11] it was 16.6 µM (active); in [4], 13.2 µM (active); in test [5] it was 7.42 µM (active); in test [13], 18.6 µM (active); in test [6], 18.6 µM (active).

For `Cc1c(CN2CCN(S(C)(=O)=O)CC2)sc2c(N3CCOCC3)nc(-c3cnc(N)nc3)nc12`, the activation in test [1] is -10.7%. Also, in [2], the Potency result was “inactive”. Moreover, the Potency in test [11] is 0.59 µM (active); in test [4], 1.32 µM (active); in test [5] it was 1.66 µM (active); in [12], 0.186 µM (active); in test [13] it was 0.59 µM (active).

Turning to `C/C=C/C=C/C(CC(=O)O)Nc1ccc(C=O)cc1` (centres undefined), in [1], the activation is -13.7%. For the same molecule, the Potency in test [7] is 12.7 µM (active); in [10], 2.01 µM (active). Further, in test [9], the Potency result is “inactive”.

As to `CCCCOc1ccc(C(=O)Nc2ccc(F)cc2F)cc1`, the activation in test [1] was -9.74% and -2.39%. Besides, the Potency entry in test [2], in test [11], in test [5], in test [12], in test [13] and in test [6] was “inactive” throughout. Also, in test [3], the viability is 103%.
